# According to the supplement of paper PMC8728848:
# The entries come from a sample that favours the strongest signals as a whole.
# B1: PX9896A-bth-573-26-573 (Bacteroides thetaiotaomicron) (protein)
# chain: ETNNLKTKEDMYKYFGTSKSMLTHVYSYMPQGYQLFATSGGIFTEDRYSMRDCASDDGEFGAYADNIQNTNNGNWSPIKTYDDSWTLYRGIRAANSFIAEIAQVDFTRYEHDGQYTNWMKQLKYFPYEARVLRAHYFFELARRYGDIAMPLEVLTEEEANTIGKTPFSEVISFIVSECDDAANNLPDSYVNEPGAEIGRVTKGFAMAVKSKALLYAASKLHNPSMDTELWKKSAKAAIDIINTGLYSLDPQESANNLDSKEVVLMRINGDDSDFEMFNLPLRMTAGTRTSSLIPYSNYPSQNLVDAFETVNGYKVTLENTGWVCEDPAFDPQSPYENRDKRFYRAILANGMSFKDYTIETFKGGADDGIVSQGGSPTGYFLRKYIQEATSFEPGKEAVSKHHWVIYRYAETLLTYAESMVNAFNDVNYTDETYKYSALWAINEVRKNADMPLIPSMGKDEFMERLYNEWRVEFAFEDHRFWDVRRWKIADTTQRELYGVKIEKQADGTFNFYKNLYETRNWRDCMYLYPIPQSELYKNTNLNPQNTGW
# Legend:
# Experiment in all cases: glycan array binding signal (z-score within array); higher = stronger binding
# Conditions in all cases: glycan notation: IUPAC condensed, linker removed
# [1] = target: Fuc(a1-2)Gal(b1-3)[Fuc(a1-4)]GlcNAc(b1-2)Man(a1-3)[Fuc(a1-2)Gal(b1-3)[Fuc(a1-4)]GlcNAc(b1-2)Man(a1-6)]Man(b1-4)GlcNAc(b1-4)[Fuc(a1-6)]GlcNAc(b1-4)[Fuc(a1-6)]GlcNAc
# Method in brief: (§1)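 Glycan array binding is given as a within-array Z-score, which can be read as non-binding when negative. The arrays, 3228 of them, came from the Consortium for Functional Glycomics database and were retained only where the protein sequence was available. Z-scores were averaged across arrays of the same protein sequence at different concentrations or buffers and across linkers.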
# [2] = target: Fuc(a1-2)Gal(b1-4)GlcNAc(b1-3)Gal(b1-4)GlcNAc
# Method in brief: as §1
# [3] = target: Fuc(a1-2)Gal(b1-4)GlcNAc(b1-3)GalNAc
# Method in brief: as §1
# [4] = target: Fuc(a1-2)[Gal(a1-3)]Gal(b1-3)GlcNAc(b1-2)Man(a1-3)[Fuc(a1-2)[Gal(a1-3)]Gal(b1-3)GlcNAc(b1-2)Man(a1-6)]Man(b1-4)GlcNAc(b1-4)GlcNAc
# Method in brief: as §1
# [5] = target: Fuc(a1-2)[Gal(a1-3)]Gal(b1-4)Glc
# Method in brief: as §1
# [6] = target: Fuc(a1-2)[Gal(a1-3)]Gal(b1-4)GlcNAc(b1-6)GalNAc
# Method in brief: as §1
# [7] = target: Fuc(a1-2)[Gal(a1-3)]Gal(b1-4)[Fuc(a1-3)]Glc
# Method in brief: as §1
# [8] = target: Fuc(a1-2)[GalNAc(a1-3)]Gal(b1-3)GalNAc(a1-3)[Fuc(a1-2)]Gal(b1-4)GlcNAc
# Method in brief: as §1
# [9] = target: Fuc(a1-3)[Gal3S(b1-4)]GlcNAc
# Method in brief: as §1
# [10] = target: Fuc(a1-3)[Gal3S(b1-4)]GlcNAc6S
# Method in brief: as §1
# Fuc(a1-4)GlcNAc = target: Fuc(a1-4)GlcNAc
# Method in brief: as §1
# [11] = target: Gal(a1-3)Gal(b1-4)[Fuc(a1-3)]GlcNAc(b1-2)Man(a1-3)[Gal(a1-3)Gal(b1-4)[Fuc(a1-3)]GlcNAc(b1-2)Man(a1-6)]Man(b1-4)GlcNAc(b1-4)GlcNAc
# Method in brief: as §1
# [12] = target: Gal(a1-3)[Gal(a1-4)]Gal(b1-4)GlcNAc
# Method in brief: as §1
# [13] = target: Gal(b1-3)GalNAc(a1-3)[Fuc(a1-2)]Gal(b1-4)Glc
# Method in brief: as §1
# [14] = target: Gal(b1-3)GalNAc(b1-4)Gal(b1-4)Glc
# Method in brief: as §1
# [15] = target: Gal(b1-3)GlcNAc(b1-3)Gal(b1-4)GlcNAc(b1-2)[Gal(b1-3)GlcNAc(b1-3)Gal(b1-4)GlcNAc(b1-6)]Man(a1-6)[Gal(b1-3)GlcNAc(b1-3)Gal(b1-4)GlcNAc(b1-2)Man(a1-3)]Man(b1-4)GlcNAc(b1-4)[Fuc(a1-6)]GlcNAc
# Method in brief: as §1
# [16] = target: Gal(b1-3)GlcNAc(b1-6)[Gal(b1-3)]GalNAc
# Method in brief: as §1
# [17] = target: Gal(b1-4)GlcNAc(b1-2)Man(a1-3)[GlcNAc(b1-2)Man(a1-6)]Man(b1-4)GlcNAc(b1-4)GlcNAc
# Method in brief: as §1
# [18] = target: Gal(b1-4)GlcNAc(b1-2)Man(a1-6)[GlcNAc(b1-2)Man(a1-3)]Man(b1-4)GlcNAc(b1-4)GlcNAc
# Method in brief: as §1
# [19] = target: Gal(b1-4)GlcNAc(b1-2)[Gal(b1-4)GlcNAc(b1-6)]Man(a1-6)[GlcNAc(b1-4)][Gal(b1-4)GlcNAc(b1-2)[Gal(b1-4)GlcNAc(b1-4)]Man(a1-3)]Man(b1-4)GlcNAc(b1-4)[Fuc(a1-6)]GlcNAc
# Method in brief: as §1
# [20] = target: Gal(b1-4)GlcNAc(b1-3)Gal(b1-3)GalNAc
# Method in brief: as §1
# [21] = target: Gal(b1-4)GlcNAc(b1-3)Gal(b1-4)GlcNAc(b1-2)[Gal(b1-4)GlcNAc(b1-3)Gal(b1-4)GlcNAc(b1-6)]Man(a1-6)[Gal(b1-4)GlcNAc(b1-3)Gal(b1-4)GlcNAc(b1-2)Man(a1-3)]Man(b1-4)GlcNAc(b1-4)GlcNAc
# Method in brief: as §1
# [22] = target: Gal(b1-4)GlcNAc(b1-3)Gal(b1-4)GlcNAc(b1-3)Gal(b1-4)GlcNAc(b1-3)Gal(b1-4)GlcNAc(b1-2)Man(a1-3)[Gal(b1-4)GlcNAc(b1-3)Gal(b1-4)GlcNAc(b1-3)Gal(b1-4)GlcNAc(b1-3)Gal(b1-4)GlcNAc(b1-2)Man(a1-6)]Man(b1-4)GlcNAc(b1-4)GlcNAc
# Method in brief: as §1
# [23] = target: Gal(b1-4)GlcNAc(b1-3)Gal(b1-4)GlcNAc(b1-3)Gal(b1-4)GlcNAc(b1-3)Gal(b1-4)GlcNAc(b1-3)Gal(b1-4)GlcNAc(b1-2)Man(a1-3)[Gal(b1-4)GlcNAc(b1-3)Gal(b1-4)GlcNAc(b1-3)Gal(b1-4)GlcNAc(b1-3)Gal(b1-4)GlcNAc(b1-3)Gal(b1-4)GlcNAc(b1-2)Man(a1-6)]Man(b1-4)GlcNAc(b1-4)GlcNAc
# Method in brief: as §1
# Gal6S(b1-3)GlcNAc6S = target: Gal6S(b1-3)GlcNAc6S
# Method in brief: as §1
# [24] = target: GalNAc(b1-4)GlcNAc(b1-3)GalNAc(b1-4)GlcNAc
# Method in brief: as §1
# GalNAc3S(b1-4)GlcNAc3S = target: GalNAc3S(b1-4)GlcNAc3S
# Method in brief: as §1
binder,measurement,setting,value
B1,glycan array binding signal (z-score),[1],0.845
same,glycan array binding signal (z-score),[2],-0.815
same,glycan array binding signal (z-score),[3],0.126
same,glycan array binding signal (z-score),[4],5.75
same,glycan array binding signal (z-score),[5],-0.838
same,glycan array binding signal (z-score),[6],-0.304
same,glycan array binding signal (z-score),[7],-1.01
same,glycan array binding signal (z-score),[8],0.607
same,glycan array binding signal (z-score),[9],-0.437
same,glycan array binding signal (z-score),[10],8.17
same,glycan array binding signal (z-score),Fuc(a1-4)GlcNAc,0.243
same,glycan array binding signal (z-score),[11],2.9
same,glycan array binding signal (z-score),[12],3.79
same,glycan array binding signal (z-score),[13],-0.889
same,glycan array binding signal (z-score),[14],-0.458
same,glycan array binding signal (z-score),[15],3.52
same,glycan array binding signal (z-score),[16],0.949
same,glycan array binding signal (z-score),[17],3.74
same,glycan array binding signal (z-score),[18],4.65
same,glycan array binding signal (z-score),[19],0.323
same,glycan array binding signal (z-score),[20],-0.185
same,glycan array binding signal (z-score),[21],5.18
same,glycan array binding signal (z-score),[22],0.219
same,glycan array binding signal (z-score),[23],0.845
same,glycan array binding signal (z-score),Gal6S(b1-3)GlcNAc6S,3.99
same,glycan array binding signal (z-score),[24],-0.28
same,glycan array binding signal (z-score),GalNAc3S(b1-4)GlcNAc3S,-0.744
